Compound activity: PubChem BioAssay, several laboratories
In the library only some 1.6% were active in any assay of this set; here they are far more common.
UBC9 SUMO inh – inhibitors of human SUMOylation (UBC9) | P63279 | hit rate 0.36% among 290,000 | AID 2006 | inhibition, % at 35 µM | HTRF SUMOylation assay, SAE1/SAE2 + UBC9, in vitro; in the data active = inhibition above about 50%, passing the limit was not always enough
Target sequence (P63279 whole entry, looked up): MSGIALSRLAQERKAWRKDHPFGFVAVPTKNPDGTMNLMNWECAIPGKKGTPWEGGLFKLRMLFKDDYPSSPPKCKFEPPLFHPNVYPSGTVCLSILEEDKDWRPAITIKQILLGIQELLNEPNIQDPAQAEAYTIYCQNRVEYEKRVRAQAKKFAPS
Casp6 inh – blocks human caspase-6 cleavage activity | hit rate 0.53% among 350,000 | purified caspase-6, Z-VEID-R110 cleavage fluorescence | inhibition, % at 12.5 µM | P55212 | AID 686996;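 active = mean inhibition across replicates at least about 35%, with every replicate also reaching that limit, limit read from the data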
Target sequence (P55212 24-179 limits assumed): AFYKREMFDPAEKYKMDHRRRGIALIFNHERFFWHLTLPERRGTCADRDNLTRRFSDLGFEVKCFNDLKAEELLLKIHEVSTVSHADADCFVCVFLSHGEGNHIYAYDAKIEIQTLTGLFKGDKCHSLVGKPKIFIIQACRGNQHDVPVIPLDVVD
Target sequence (P55212 194-293 limits assumed): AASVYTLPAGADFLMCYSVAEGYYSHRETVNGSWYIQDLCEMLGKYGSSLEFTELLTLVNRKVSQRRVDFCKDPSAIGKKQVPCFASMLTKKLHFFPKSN
NSD2 inh – inhibitors of human histone methyltransferase NSD2; hit rate 0.54% among 310,000; NSD2 peptide methylation, AlphaScreen, 120 min; AID 743445; inhibition, % at 12.5 µM; O96028; in the data active = inhibition above about 50%
SIRT5 inh – blocks human SIRT5 desuccinylation of peptide; Q9NXA8; inhibition, % at 15 µM; Purified SirT5, succinyl-peptide AMC, trypsin-coupled fluorescence; hit rate 1.1% among 330,000; in the data active = inhibition above about 15%
Numbers stand for hits.

`O=C(c1ccc(NS(=O)(=O)c2ccc(F)cc2)cc1)N1CCCCC1` gave Casp6 inh inactive, NSD2 inh inactive and SIRT5 inh inactive.
`CC1CCCCC1NC(=O)COC(=O)c1c2c(nc3ccccc13)/C(=C\c1ccco1)CC2` (configuration not stated) gave Casp6 inh inactive and SIRT5 inh inactive.
CCOC(=O)c1c(C)oc2c1c(C(c1ccccc1)N1CCOCC1)c(O)c1ccccc12 (configuration not stated) was read as UBC9 SUMO inh inactive and NSD2 inh inactive.
CC1CCCCC1NC(=O)COC(=O)c1cc(=O)[nH]c2ccccc12 (configuration not stated) was read as Casp6 inh inactive, NSD2 inh inactive and SIRT5 inh inactive.
For CN(C)C=Nc1ccc2nn(-c3ccccc3)nc2c1 the results were UBC9 SUMO inh 60 and NSD2 inh inactive.
For Oc1ccc(/C=N/Nc2ccnc3cc(Cl)ccc23)c(O)c1O the results were UBC9 SUMO inh inactive, Casp6 inh inactive and SIRT5 inh inactive.
Screening O=C(C1Cc2ccccc2CN1S(=O)(=O)c1ccc(F)cc1)N1CCOCC1 (configuration not stated) returned UBC9 SUMO inh inactive, Casp6 inh inactive, NSD2 inh inactive and SIRT5 inh 25.
For CC(C)NC(=S)N1CCCN(c2ncccc2[N+](=O)[O-])CC1 the results were UBC9 SUMO inh inactive, Casp6 inh inactive, NSD2 inh inactive and SIRT5 inh 17.
Screening O=C(c1ccc(F)cc1)N1CCOCC1 returned UBC9 SUMO inh inactive, Casp6 inh inactive, NSD2 inh inactive and SIRT5 inh 22.
CCOC(=O)CSc1nc(C)c2cc(C)c(C)cc2n1 was read as UBC9 SUMO inh inactive, Casp6 inh inactive, NSD2 inh inactive and SIRT5 inh 17.
N#Cc1cc2c(nc1SCC(=O)Nc1sc3c(c1C#N)CCC3)CCC2 was read as UBC9 SUMO inh inactive and NSD2 inh inactive.
For Nc1ncnc2oc(-c3ccco3)c(-c3ccco3)c12 the results were UBC9 SUMO inh 78.
CCOC(=O)c1cc(-c2ccco2)nn1-c1ccc(C)cc1 was read as UBC9 SUMO inh inactive, Casp6 inh inactive, NSD2 inh inactive and SIRT5 inh inactive.
Nc1nnc(-c2ccco2)s1 was read as UBC9 SUMO inh inactive and NSD2 inh inactive.
Screening CN(Cc1ccccc1)C(=O)c1ccc(NC(=O)Cc2cccc(NC(=O)C3CCN(C(=O)C4CCCCC4)CC3)c2)cc1 returned Casp6 inh inactive and SIRT5 inh 16.
Screening CCC1=NNc2cccc3c(OC)ccc1c23 returned UBC9 SUMO inh 59.3.
c1ccc(N2CCOCCOCCOCCOCCOCC2)cc1 was read as UBC9 SUMO inh inactive, Casp6 inh inactive, NSD2 inh inactive and SIRT5 inh inactive.
Screening Cc1ccc(-c2ccc(CN3C(C(C)C)C(=O)N(Cc4cn(Cc5ccco5)nn4)CCS3(=O)=O)cc2)cc1 (configuration not stated) returned Casp6 inh inactive and SIRT5 inh 16.
Screening O=C(CSc1ccc2nnc(-c3ccccn3)n2n1)N1CCOCC1 returned UBC9 SUMO inh inactive and Casp6 inh inactive.
`C[C@@H]1CN([C@H](C)CO)C(=O)Cc2cc(NC(=O)Cn3cnnn3)ccc2O[C@H]1CN(C)Cc1ccc(-c2ccccc2)cc1` gave Casp6 inh inactive and SIRT5 inh inactive.
`CCOC(=O)c1cccc(NC(=O)c2ccc3c(c2)OCO3)c1` gave UBC9 SUMO inh inactive, Casp6 inh inactive, NSD2 inh inactive and SIRT5 inh 19.0.
For O=C(N[C@@H]1CC[C@@H](CCn2cc(C3CCCCC3)nn2)O[C@@H]1CO)c1cccnc1 the results were Casp6 inh inactive and SIRT5 inh inactive.
Screening CC(=O)N(c1ccccc1C)C1CCCC1 returned UBC9 SUMO inh inactive, Casp6 inh inactive, NSD2 inh inactive and SIRT5 inh inactive.
O=C(NCCNC(=O)c1ccccc1F)c1ccccn1 was read as UBC9 SUMO inh inactive, Casp6 inh inactive, NSD2 inh inactive and SIRT5 inh 16.
CCCC(=O)Nc1ccc2c(c1)C(=O)N(C)C[C@H](OC)[C@@H](C)CN(C)[C@H](C)CO2 was read as Casp6 inh inactive and SIRT5 inh inactive.
C[C@H]1CN([C@@H](C)CO)C(=O)Cc2cc(NC(=O)Cc3cn(C)c4ccccc34)ccc2O[C@H]1CN(C)S(=O)(=O)c1ccc(F)cc1 was read as Casp6 inh inactive and SIRT5 inh inactive.
Cc1noc(C)c1NC(=O)Nc1ccc2c(c1)C(=O)N([C@H](C)CO)C[C@@H](C)[C@@H](CN(C)Cc1ccc(C(=O)Nc3ccccc3N)cc1)O2 was read as Casp6 inh inactive and SIRT5 inh 19.
Screening COc1ccccc1C(=O)N1C[C@H]2[C@@H](c3ccccc31)[C@@H](CO)N2C(=O)C1CCCCC1 returned Casp6 inh inactive and SIRT5 inh inactive.
`O=C(O)C1C=Cc2ccccc2N1C(=O)c1ccccc1` (configuration not stated) (tested in a mixture with another compound) gave Casp6 inh 39 and NSD2 inh inactive.
`CCN(CC)CCCN(Cc1cc2cc3c(cc2[nH]c1=O)OCO3)C(=O)Nc1ccccc1OC` gave UBC9 SUMO inh inactive and NSD2 inh inactive.
`COc1ccc(/C=C2\C(=O)ON=C2c2ccccc2)cc1` gave UBC9 SUMO inh inactive, Casp6 inh inactive, NSD2 inh inactive and SIRT5 inh inactive.
`Cn1ccnc1SC(C(=O)O)c1ccccc1` (configuration not stated) gave UBC9 SUMO inh inactive, Casp6 inh inactive, NSD2 inh inactive and SIRT5 inh 102.
CCOC(=O)C1=CCN(S(=O)(=O)c2ccc(C)cc2)C1c1cccc(Br)c1 (configuration not stated) was read as Casp6 inh inactive and SIRT5 inh 29.
Cc1ccc(-c2noc(CN(C(=O)c3ccc4c(c3)OCO4)C(C)C)n2)cc1 was read as UBC9 SUMO inh inactive, NSD2 inh inactive and SIRT5 inh inactive.
Screening CC1(C)OC2CC3C4CC(F)C5=CC(=O)C=CC5(C)C4(F)C(O)CC3(C)C2(C(=O)CO)O1 (configuration not stated) returned UBC9 SUMO inh inactive, Casp6 inh inactive, NSD2 inh inactive and SIRT5 inh 17.
CC(C)(C)OC(=O)[C@H](Cc1ccccc1)NC(=O)c1nc[nH]c1C(=O)NC1CCNCC1 was read as Casp6 inh inactive.
COc1ccc(S(=O)(=O)N(C)C[C@H]2OCCCC[C@@H](C)Oc3ccc(NC(=O)Nc4ccc(F)cc4)cc3C(=O)N([C@H](C)CO)C[C@H]2C)cc1 was read as Casp6 inh inactive and SIRT5 inh 16.
`C[C@H]1CN([C@@H](C)CO)C(=O)c2cc(NC(=O)Nc3ccc4c(c3)OCO4)ccc2O[C@H]1CN(C)S(=O)(=O)c1ccccc1` gave Casp6 inh inactive and SIRT5 inh inactive.
